This note sets out measurements from ChEMBL document CHEMBL3988442, “University of Dundee, Small-Polar-MMV Screening Library” (2021).

Holding throughout (design): scale not given: direction of the effect not stated beside the values
Assay [1] addresses Protein translocase subunit SecA (Escherichia coli (strain K12)) (UniProt P10408). Put plainly: Assay to Identify E. coli SecA ATPase Inhibitors. It counts as functional. The note with it: 30 µM.
Assay [2] concerns the target T1, Ubiquitin-activating enzyme e1, putative (Leishmania donovani (strain BPK282A1)) (UniProt E9BSI1).
T1 sequence (whole entry): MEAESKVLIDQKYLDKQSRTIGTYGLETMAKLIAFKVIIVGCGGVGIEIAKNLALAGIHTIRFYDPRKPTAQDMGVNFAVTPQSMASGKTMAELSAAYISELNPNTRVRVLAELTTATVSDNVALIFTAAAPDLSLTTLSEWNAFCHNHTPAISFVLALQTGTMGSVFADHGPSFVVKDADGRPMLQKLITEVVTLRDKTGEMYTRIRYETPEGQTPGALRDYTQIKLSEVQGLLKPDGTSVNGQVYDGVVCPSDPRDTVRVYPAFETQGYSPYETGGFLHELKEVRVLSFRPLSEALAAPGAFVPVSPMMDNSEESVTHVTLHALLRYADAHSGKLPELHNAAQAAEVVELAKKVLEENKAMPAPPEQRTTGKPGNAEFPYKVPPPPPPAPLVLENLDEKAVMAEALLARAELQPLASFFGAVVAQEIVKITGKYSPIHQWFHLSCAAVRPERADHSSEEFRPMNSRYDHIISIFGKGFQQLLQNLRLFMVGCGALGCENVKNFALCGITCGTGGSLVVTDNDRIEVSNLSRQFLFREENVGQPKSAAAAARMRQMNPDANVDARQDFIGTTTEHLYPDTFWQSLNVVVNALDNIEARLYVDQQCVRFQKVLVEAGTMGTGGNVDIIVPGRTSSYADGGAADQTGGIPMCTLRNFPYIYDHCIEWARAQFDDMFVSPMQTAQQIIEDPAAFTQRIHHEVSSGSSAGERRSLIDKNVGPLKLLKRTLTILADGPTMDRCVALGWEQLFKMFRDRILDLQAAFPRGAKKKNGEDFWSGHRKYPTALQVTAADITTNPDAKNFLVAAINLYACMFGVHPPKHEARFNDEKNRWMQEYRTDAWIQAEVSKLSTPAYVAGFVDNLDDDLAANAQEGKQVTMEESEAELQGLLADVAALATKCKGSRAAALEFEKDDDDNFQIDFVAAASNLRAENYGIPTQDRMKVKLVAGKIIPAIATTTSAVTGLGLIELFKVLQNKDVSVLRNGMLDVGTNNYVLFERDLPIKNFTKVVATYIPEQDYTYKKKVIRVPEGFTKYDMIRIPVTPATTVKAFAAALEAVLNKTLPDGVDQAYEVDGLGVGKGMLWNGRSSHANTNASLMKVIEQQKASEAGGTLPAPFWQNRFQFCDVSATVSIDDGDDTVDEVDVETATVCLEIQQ
Put plainly: Leishmania donovani Ubiquitin Activating Enzyme (LdE1). Format: functional. The note with it: 30 µM.

Assay [3] addresses AMP-activated protein kinase, AMPK (Homo sapiens) (UniProt P54646+O43741+P54619+Q9UGJ0+Q9Y478+Q13131+Q9UGI9). Put plainly: AMP-dependent Kinase enzyme assay. An in vitro enzyme assay that detects ADP turnover that is directly proportional to AMPK activity. This uses naive AMPK that is activated during the assay with MK-8722. Particulars: 30 µM. It counts as functional.
Assay [4] concerns the target Sialic acid-binding Ig-like lectin 9 (Homo sapiens) (UniProt Q9Y336). Put plainly: Hs-Siglec9 ALPHAscreen SOP 20170721. Particulars: 10 µM. (In Alpha technology, singlet oxygen from a donor bead excites a nearby acceptor bead.)
The test system of a further assay is Trypanosoma cruzi. Put plainly: Trypanosoma cruzi phosphomannomutase and mannose-1-phosphate guanylyltransferase assay. Particulars: 10 µM. Format: functional.
The target of assay [5] is T2, Arginase-2, mitochondrial (Homo sapiens) (UniProt P78540).
T2 sequence (whole entry): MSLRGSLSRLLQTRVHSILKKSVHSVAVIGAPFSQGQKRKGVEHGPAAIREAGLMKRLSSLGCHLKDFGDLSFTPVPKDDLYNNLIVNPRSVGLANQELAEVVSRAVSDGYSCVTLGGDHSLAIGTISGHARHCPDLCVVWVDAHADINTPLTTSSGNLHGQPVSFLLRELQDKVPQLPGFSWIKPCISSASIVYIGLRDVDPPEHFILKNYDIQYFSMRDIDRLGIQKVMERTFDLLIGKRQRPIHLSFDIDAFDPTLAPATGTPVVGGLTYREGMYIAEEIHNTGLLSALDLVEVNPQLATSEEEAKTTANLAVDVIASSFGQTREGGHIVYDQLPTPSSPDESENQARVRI
The assay can be described thus: in vitro enzyme assay to detect the production of urea directly proportional to the activity of Arginase II. Note: in the data most compounds retested in dose-response had high values. The note with it: 33.3 µM. It counts as functional.

Assay [6] has as its target T3, Proteasome subunit beta (Trypanosoma cruzi) (UniProt O96673).
T3 sequence (whole entry): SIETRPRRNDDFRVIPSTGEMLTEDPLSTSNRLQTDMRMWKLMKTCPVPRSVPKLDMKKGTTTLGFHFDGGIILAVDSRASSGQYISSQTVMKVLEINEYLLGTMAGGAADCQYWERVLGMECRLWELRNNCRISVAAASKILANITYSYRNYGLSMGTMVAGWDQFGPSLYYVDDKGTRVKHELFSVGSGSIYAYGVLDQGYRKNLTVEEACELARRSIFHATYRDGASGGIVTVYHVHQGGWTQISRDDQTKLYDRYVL
The assay can be described thus: Trypanosoma cruzi proteasome chymotrypsin-like activity (TcProtChymo) assay. Note: in the data most compounds retested in dose-response had high values. Format: functional. The note with it: 9.37 µM.

The species named for a further assay is Homo sapiens. The assay can be described thus: To identify inhibition of the IFN signalling (Jak-Stat) pathway via expression of an eGFP reporter gene under the control of an IFN-stimulated response element (ISRE) containing MxA promoter. It counts as functional. The note with it: 30 µM. A general note: In a reporter assay the amount or activity of a reporter protein is the signal.

For assay [7], the target named is T4, Tyrosyl-tRNA synthetase, putative (Trypanosoma cruzi (strain CL Brener)) (UniProt Q4DSP6).
T4 sequence (whole entry): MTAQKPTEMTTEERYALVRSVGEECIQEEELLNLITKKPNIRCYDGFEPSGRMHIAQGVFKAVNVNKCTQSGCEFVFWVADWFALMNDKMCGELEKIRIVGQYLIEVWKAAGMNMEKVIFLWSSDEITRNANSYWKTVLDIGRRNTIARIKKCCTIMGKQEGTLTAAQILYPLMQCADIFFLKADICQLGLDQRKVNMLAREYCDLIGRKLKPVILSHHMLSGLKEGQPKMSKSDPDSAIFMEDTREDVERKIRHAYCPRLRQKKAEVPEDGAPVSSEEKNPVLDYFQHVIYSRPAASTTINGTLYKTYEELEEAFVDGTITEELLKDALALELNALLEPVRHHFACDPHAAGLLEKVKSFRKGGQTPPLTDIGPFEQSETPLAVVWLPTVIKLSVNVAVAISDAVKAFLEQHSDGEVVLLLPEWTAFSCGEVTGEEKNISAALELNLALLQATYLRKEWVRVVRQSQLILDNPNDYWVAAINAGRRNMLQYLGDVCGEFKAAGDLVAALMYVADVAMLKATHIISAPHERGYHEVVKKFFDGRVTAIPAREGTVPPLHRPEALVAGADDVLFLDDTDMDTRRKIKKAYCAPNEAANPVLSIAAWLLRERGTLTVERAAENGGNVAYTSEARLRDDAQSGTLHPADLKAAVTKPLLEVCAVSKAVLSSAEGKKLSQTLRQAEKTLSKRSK
Put plainly: Trypanosoma cruzi tyrosyl tRNA synthetase (TcYRS) _High Tyrosine SOP. Note: in the data most compounds retested in dose-response had high values. Format: functional. Particulars: 30 µM.

Assay [8] concerns the target T4, Tyrosyl-tRNA synthetase, putative (Trypanosoma cruzi (strain CL Brener)). The assay can be described thus: Trypanosoma cruzi tyrosyl tRNA synthetase (TcYRS) SOP. It counts as functional. The note with it: 30 µM.
Assay [9] has as its target Chromo domain-containing protein 1 (Saccharomyces cerevisiae (strain ATCC 204508 / S288c) (Baker's yeast)) (UniProt P32657). Put plainly: ScCHD-1 Enzyme Inhibition Assay. Note: in the data most compounds retested in dose-response had high values. It counts as functional. The note with it: 30 µM.

For some of these results: Entries with a potency or affinity are not part of this list.

Protein translocase subunit SecA (Escherichia coli (strain K12)), sequence (P10408 whole entry): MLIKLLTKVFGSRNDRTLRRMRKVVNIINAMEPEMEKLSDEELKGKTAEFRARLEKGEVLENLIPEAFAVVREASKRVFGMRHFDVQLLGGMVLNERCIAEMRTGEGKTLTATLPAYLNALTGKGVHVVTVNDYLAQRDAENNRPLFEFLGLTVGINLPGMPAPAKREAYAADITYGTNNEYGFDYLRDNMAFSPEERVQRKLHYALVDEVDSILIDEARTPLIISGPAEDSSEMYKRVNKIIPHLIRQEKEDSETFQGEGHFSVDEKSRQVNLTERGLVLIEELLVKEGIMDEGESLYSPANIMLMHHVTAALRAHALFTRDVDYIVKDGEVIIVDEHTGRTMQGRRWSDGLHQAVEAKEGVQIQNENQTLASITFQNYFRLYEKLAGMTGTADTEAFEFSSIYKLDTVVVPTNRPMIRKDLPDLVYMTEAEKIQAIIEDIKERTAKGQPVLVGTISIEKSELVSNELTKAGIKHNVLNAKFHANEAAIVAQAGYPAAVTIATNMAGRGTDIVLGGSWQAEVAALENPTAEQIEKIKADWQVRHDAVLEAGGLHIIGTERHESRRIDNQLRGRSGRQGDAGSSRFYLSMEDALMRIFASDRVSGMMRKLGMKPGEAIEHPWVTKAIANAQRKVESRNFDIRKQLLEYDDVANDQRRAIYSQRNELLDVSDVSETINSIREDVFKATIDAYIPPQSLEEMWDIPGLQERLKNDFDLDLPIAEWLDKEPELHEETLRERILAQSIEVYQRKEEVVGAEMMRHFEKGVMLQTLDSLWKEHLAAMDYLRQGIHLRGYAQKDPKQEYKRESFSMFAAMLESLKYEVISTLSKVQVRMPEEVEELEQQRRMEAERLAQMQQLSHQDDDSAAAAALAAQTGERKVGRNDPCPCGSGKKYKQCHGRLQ
Chromo domain-containing protein 1 (Saccharomyces cerevisiae (strain ATCC 204508 / S288c) (Baker's yeast)), sequence (P32657 whole entry, the tested form may be a part): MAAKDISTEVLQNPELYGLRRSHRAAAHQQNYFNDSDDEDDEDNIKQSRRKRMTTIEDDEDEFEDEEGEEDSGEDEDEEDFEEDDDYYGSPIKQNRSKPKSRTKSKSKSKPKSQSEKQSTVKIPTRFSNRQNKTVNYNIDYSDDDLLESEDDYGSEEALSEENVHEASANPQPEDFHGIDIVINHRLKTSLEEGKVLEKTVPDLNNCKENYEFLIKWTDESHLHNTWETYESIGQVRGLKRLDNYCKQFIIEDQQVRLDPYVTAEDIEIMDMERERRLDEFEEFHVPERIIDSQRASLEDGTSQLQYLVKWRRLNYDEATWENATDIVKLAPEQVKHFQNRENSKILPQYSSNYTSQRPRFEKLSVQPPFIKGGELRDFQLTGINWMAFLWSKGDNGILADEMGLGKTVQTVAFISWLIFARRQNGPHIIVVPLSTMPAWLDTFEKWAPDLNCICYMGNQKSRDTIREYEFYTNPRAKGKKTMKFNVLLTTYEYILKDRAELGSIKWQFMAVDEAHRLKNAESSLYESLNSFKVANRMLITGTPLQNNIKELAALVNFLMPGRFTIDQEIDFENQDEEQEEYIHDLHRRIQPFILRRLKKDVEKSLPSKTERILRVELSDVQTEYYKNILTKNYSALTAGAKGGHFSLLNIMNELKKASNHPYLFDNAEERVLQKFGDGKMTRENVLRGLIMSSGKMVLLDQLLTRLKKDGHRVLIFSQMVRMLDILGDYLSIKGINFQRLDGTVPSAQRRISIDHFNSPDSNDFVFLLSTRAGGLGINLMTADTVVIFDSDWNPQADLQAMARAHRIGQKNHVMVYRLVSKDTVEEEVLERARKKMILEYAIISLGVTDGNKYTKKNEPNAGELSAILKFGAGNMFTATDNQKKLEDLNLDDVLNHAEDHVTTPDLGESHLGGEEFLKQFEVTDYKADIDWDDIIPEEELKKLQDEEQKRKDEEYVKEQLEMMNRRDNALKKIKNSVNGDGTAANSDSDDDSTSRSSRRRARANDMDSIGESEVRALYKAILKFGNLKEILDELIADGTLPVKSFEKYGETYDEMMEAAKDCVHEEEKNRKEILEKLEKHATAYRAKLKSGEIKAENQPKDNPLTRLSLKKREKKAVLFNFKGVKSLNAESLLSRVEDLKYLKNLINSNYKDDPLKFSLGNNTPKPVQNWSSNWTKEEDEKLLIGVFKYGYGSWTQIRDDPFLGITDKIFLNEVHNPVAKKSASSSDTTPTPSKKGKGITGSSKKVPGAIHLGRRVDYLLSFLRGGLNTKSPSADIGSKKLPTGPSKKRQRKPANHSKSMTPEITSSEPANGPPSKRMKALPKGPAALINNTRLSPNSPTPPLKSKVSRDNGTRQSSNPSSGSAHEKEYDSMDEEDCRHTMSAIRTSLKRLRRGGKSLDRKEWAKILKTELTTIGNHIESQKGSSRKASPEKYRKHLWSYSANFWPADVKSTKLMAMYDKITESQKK
Sialic acid-binding Ig-like lectin 9 (Homo sapiens), sequence (Q9Y336 whole entry): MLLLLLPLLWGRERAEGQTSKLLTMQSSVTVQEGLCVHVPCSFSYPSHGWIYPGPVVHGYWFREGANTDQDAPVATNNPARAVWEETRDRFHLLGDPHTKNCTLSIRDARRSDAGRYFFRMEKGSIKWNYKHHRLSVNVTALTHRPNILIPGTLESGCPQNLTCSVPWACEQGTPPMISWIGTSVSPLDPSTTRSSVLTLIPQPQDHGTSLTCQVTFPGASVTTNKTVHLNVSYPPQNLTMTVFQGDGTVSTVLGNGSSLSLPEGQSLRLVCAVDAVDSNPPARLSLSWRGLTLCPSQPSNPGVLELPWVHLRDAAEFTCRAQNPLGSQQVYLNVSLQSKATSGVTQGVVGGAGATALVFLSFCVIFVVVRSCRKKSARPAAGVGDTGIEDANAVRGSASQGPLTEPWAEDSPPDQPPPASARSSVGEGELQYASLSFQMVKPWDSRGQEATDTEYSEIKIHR

For `CCc1noc(C(C)N2CCN(c3ccc(C#N)cc3F)CC2)n1` (stereo unspecified), the Percent Effect in assay [1] is -1.97%; in assay [2] it was 5.26%; in assay [3] it was 2.6%; in assay [4], -3.73%; in the assay on Trypanosoma cruzi, 7.89%; in assay [5] it was -8.28%. For the same compound, the Percent Effect in assay [6] is 21.2%; in the assay filed under Homo sapiens, -24.1%; in assay [7] it was 6.38%; in assay [8] it was 13%; in [9], -4.69%.

For `CCc1noc(CNc2cc(F)ccc2OCC2CCCO2)n1` (stereo unspecified), the Percent Effect was -0.224% in assay [1]; -2.7% in [2]; -4.16% in assay [3]; 1.82% in assay [4]; -4.83% with Trypanosoma cruzi; -0.476% in assay [5]. For the same compound, the Percent Effect was 11.9% in assay [6]; 2.67% in the assay filed under Homo sapiens; -0.529% in [7]; 0% in assay [8]; -1.43% in [9].

Regarding `CN1CCC(Cc2cc(Nc3ncccn3)ncn2)CC1`, the Percent Effect in assay [1] is -1.87%; in [2] it was 6.76%; in assay [3], 11.2%; in assay [4] it was 0.0242%; in the assay with Trypanosoma cruzi it was -1.98%; in assay [5], -1.16%. Besides, the Percent Effect in assay [6] is 2.34%; in the assay filed under Homo sapiens it was 6.81%; in assay [7], 4.3%; in assay [8] it was 9.09%; in assay [9] it was -10.4%.

On to `Cc1cnn(CC2CCCN2Cc2coc(-c3cccs3)n2)c1` (stereo unspecified), for which the Percent Effect in assay [1] was -6.03%; in [2], 0%; in assay [3], 3.45%; in assay [4], -6.51%; in the assay with Trypanosoma cruzi it was -1.37%; in [5], 0.909%. The Percent Effect in assay [6] is 1.77%; in the assay listed under Homo sapiens, 5.98%; in assay [7], 2.15%; in [8], 10%; in assay [9], -1.19%.

On to `CN(C)C(=O)C1CCCN1CCCNC(=O)c1ccccc1F` (stereo unspecified), for which the Percent Effect in [1] is -2.29%; in assay [2] it was 8.22%; in assay [3] it was -4.32%; in assay [4], 2.43%; in the assay on Trypanosoma cruzi, -0.783%; in assay [5], 0.909%. Also, the Percent Effect in assay [6] was 15.6%; in the assay listed under Homo sapiens, 12.8%; in [7], 5.38%; in assay [8], 12.5%; in [9] it was -3.39%.

Consider `CC(CN1CCC2(CC1)c1nc[nH]c1CCN2S(C)(=O)=O)C(F)(F)F` (stereo unspecified), for which the Percent Effect was -5.83% in assay [1]; 4.17% in [2]; -4.55% in assay [3]; 0.526% in assay [4]; -2.62% in the assay with Trypanosoma cruzi; -1.77% in assay [5]. Moreover, the Percent Effect in assay [6] was 8.07%; in the assay listed under Homo sapiens, -8.95%; in assay [7] it was 3.16%; in assay [8] it was 2.56%; in assay [9], -1.32%.

For `CC(O)CNC(=O)NCc1ccc(N2CCNC(=O)C2)cc1` (stereo unspecified), the Percent Effect in assay [1] is -3.56%; in assay [2], 20.8%; in assay [3], -9.88%; in assay [4], 10.6%; in the assay on Trypanosoma cruzi, 2.06%; in [5], -0.712%. For the same compound, the Percent Effect in [6] is 4.73%; in the assay listed under Homo sapiens it was -4.97%; in assay [7], 11.7%; in assay [8] it was 21.9%; in assay [9], -11.2%.

Take `COc1ccccc1CC1CCCN(CC(=O)N2CCOCC2)C1` (stereo unspecified): the Percent Effect was -0.695% in assay [1]; -7.79% in assay [2]; 1.77% in assay [3]; 6.99% in assay [4]; 1.08% in the assay on Trypanosoma cruzi; 2.32% in assay [5]. Also, the Percent Effect is -1.54% in assay [6]; 2.85% in the assay listed under Homo sapiens; -1.91% in assay [7]; 0% in assay [8]; -10% in [9].

Regarding `Cc1cnn(C2CCCN(C(=O)c3cnc4ccccc4n3)C2)c1` (stereo unspecified), the Percent Effect in assay [1] is -3.93%; in [2], 5.41%; in assay [3], -4.84%; in assay [4] it was 2.3%; with Trypanosoma cruzi it was 1.04%; in assay [5] it was -1.6%. Besides, the Percent Effect is 1.62% in assay [6]; 13% in the assay filed under Homo sapiens; 4.43% in assay [7]; 13.6% in assay [8]; -3.95% in [9].

With `CN1CCCC[C@@H]2[C@H]1[C@@H](c1ccccc1)CCN2C(=O)c1cnccn1`, the Percent Effect was -4.56% in [1]; 1.35% in [2]; 4.14% in assay [3]; 1.98% in [4]; 0.988% with Trypanosoma cruzi; -3.48% in assay [5]. Also, the Percent Effect in assay [6] was 21.2%; in the assay listed under Homo sapiens it was -2.99%; in [7], 5.38%; in assay [8], 11.7%; in [9], -17.5%.

For `C=Cc1ccc(C(=O)N2CCCC(Nc3ccc(F)cc3)C2)cc1` (stereo unspecified), the Percent Effect in assay [1] is -3.33%; in assay [2], 8.11%; in assay [3], 2.02%; in assay [4], 27.7%; with Trypanosoma cruzi, 7.72%; in assay [5], 0.952%. Moreover, the Percent Effect was 3.97% in [6]; 2.82% in the assay filed under Homo sapiens; 2.65% in assay [7]; 19.5% in assay [8]; -11.2% in [9].
